From PubChem
This excerpt belongs to a sample that is enriched for hits.
Tg IFNy HTS – blocks Toxoplasma gondii growth in the presence of IFN-gamma; Toxoplasma gondii growth in IFN-gamma-treated host cells; active compounds read low; activity change, negative = inhibition, % (no concentration beside the values); hit rate 3.8% among 69,000; in the data active = activity change below about -70%, passing the limit was not always enough;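 note: host cells are HeLa cells infected with Toxoplasma gondii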
* marks the source's active call; other numbers are inactive results; ! = not confirmed by another sample.

SMILES | Tg IFNy HTS
CC(C)NC(=O)N1CCc2cc(C(=O)N3CCCC3)c(NC(C)C)nc2CC1 | -6.3
NC(=O)Nc1cc(-c2cccc(F)c2)sc1C(=O)N[C@H]1CCCNC1 | -83.9*
COc1ccc2cc1Oc1ccc(cc1)C[C@H]1c3c(cc4c(c3Oc3cc5c(cc3OC)CCN(C)[C@@H]5C2)OCO4)CCN1C | -4.9
O=C(c1ccccc1Br)N1CCc2c([nH]c3ccccc23)C1c1ccc(Cl)cc1 (configuration not stated) | 357.5
Cc1nc(OCC(=O)Nc2ccc(Br)cc2F)c2ccccc2n1 | 2.7
Cc1cc(C)n(Cc2nc(-c3ccc(NC(=O)c4ccc(F)c(Cl)c4)cc3)oc2C)n1 | 307.7
COC(=O)c1cc(C)nc2c1c(=O)n(Cc1nc(-c3ccccc3Cl)oc1C)c(=O)n2C | 8.3
Cc1ccc(S(=O)(=O)N(C)C[C@H]2Oc3cc(C#CC4CCCC4)ccc3S(=O)(=O)N([C@H](C)CO)C[C@H]2C)cc1 | -64.2
Cc1nc(-c2cc(C(=O)Cc3cccnc3)c3ccccn23)cn1C | -0.3
O=c1cc(-c2ccccc2)oc2cc(O)c(O)c(O)c12 | -77.2*!
COCCN1C(=O)CCc2cc(NS(=O)(=O)c3ccc(C(C)C)cc3)ccc21 | -60.4
Cn1c(Cn2nnc3ccccc32)nnc1SCC(=O)NC(C)(C)C | 15.4
CC(C)(C)OC(=O)NC(Cc1cc(=O)[nH]c(-c2cccnc2)n1)c1ccccc1 (configuration not stated) | -55.0
CN(Cc1ccsc1)Cc1cc(-c2ccccc2)no1 | 70.3
O=C(O)/C=C/c1ccc(-c2ccc(O)c(C34CC5CC(CC(C5)C3)C4)c2)cc1 | -78.7*
CCCN1C(=O)CCc2cc(NS(=O)(=O)c3cccs3)ccc21 | 5.5
Cc1oc(C2CCN(S(=O)(=O)c3cc(F)ccc3F)CC2)nc1C(=O)N1CCCC1 | -13.1
COc1ccc(CC(=O)Nc2ccc(-c3nc(Cn4nc(C)cc4C)c(C)o3)cc2)cc1 | -32.9
O=C1CSC(=O)N1C/C=C/CN1C(=O)CSC1=O | 1.5
O=C(Nc1ccc(F)cc1)c1c(O)c2cccnc2n(-c2ccc(F)cc2)c1=O | -37.7
CCN1c2cc(C)ccc2-n2cccc2C12CCN(C(=O)Nc1ccc(OC)cc1)CC2 | 34.4
COc1cccc(-c2nc3c(s2)CN(C(=O)Nc2ccc(C)c(C)c2)CC3)c1 | -50.5
COc1cc(CNC(=O)C2(C)CCN(C(=O)c3ccc(C(C)(C)C)cc3)CC2)cc(OC)c1 | -45.6
CCN1c2cc(C)ccc2-n2cccc2C12CCN(C(=O)NCc1ccc(F)cc1)CC2 | -114.2*
Cc1c(-c2ccccc2)nnn1-c1cc(Cl)cc(Cl)c1 | 52.5
SMILES | Tg IFNy HTS
CCn1ncnc1CN1CCCC(c2n[nH]c(=O)n2-c2ccccc2)C1 (configuration not stated) | -19.4
COc1ccc2c(C)c(CC(=O)N3CCn4cncc4C3)c(=O)oc2c1 | 0.1
CC1CCN(c2ncnc3c2cnn3CC(=O)NCc2ccc(F)cc2)CC1 | -95.3*
CCCNC(=O)c1nc(Nc2ccc(CC)cc2)c2ccccc2n1 | -83.1*
CCCN1C(=O)CCc2cc(NC(=O)c3ccc(C)cc3)ccc21 | -46.7
COc1ccc(CCNC(=O)Cc2ccccc2)cc1OC | -48.1
Cc1ccc(C(=O)NCCc2n[nH]c3c2CCCC3)cc1NC(=O)C1CC1 | -34.8
C=CCn1c(SCC(O)Cn2c3ccccc3c3ccccc32)nnc1-c1ccco1 (configuration not stated) | -49.3
CC(C)(C)c1cc2nc(C(F)(F)F)cc(N3CCN(C(=O)c4ccccc4)CC3)n2n1 | -85.8*
O=C(CSc1nnc(-c2ccco2)o1)NCc1ccccc1 | 85.2
COc1cccc(-c2nc(CSc3nc4c(=O)[nH]cnc4n3-c3ccc(C)cc3)c(C)o2)c1OC | 79.2
CCN(CC)CCCNC(=O)c1cc2c(c3ccccc3n2CC2CC2)n1C | -77.5*
CCn1ncc(S(=O)(=O)N2CCC3(CC2)CN(C)CCN3C)c1C | 10.9
CCc1c(C)nn(CC(=O)NCc2nn(C)c3ccc(C)cc23)c1C | -0.8
Nc1cc(-c2cnc3ccccc3n2)c2cc[nH]c2n1 | -90.3*
COc1ccc(NC(=O)Cn2ncc3c(N4CCN(c5ccccc5)CC4)ncnc32)cc1 | -40.8
CCC(=O)O[C@]1(C(=O)CO)CC[C@H]2[C@@H]3CCC4=CC(=O)CC[C@]4(C)[C@H]3CC[C@@]21C | 0.5
Nc1[nH]c(=O)ncc1F | -79.1*!
COC(=O)c1cc(C)nc2c1c(=O)n(Cc1nc(-c3cccc(Cl)c3)oc1C)c(=O)n2C | -22.5
O=C(Nc1cccc(NC(=O)C(F)(F)F)n1)C(F)(F)F | 12.8
O=C(Nc1ccc(-c2nc(-c3ccccc3)co2)cc1)c1cccs1 | 2.8
CC1CCN(c2ccc3ccc(C(=O)N(C)C)cn23)CC1 | 60.6
O=C(NCc1ccc(Cl)cc1)c1c(O)c2cccnc2[nH]c1=O | -41.8
c1cncc(COC2CCN(Cc3ccc(-n4ccnc4)cc3)CC2)c1 | -41.2
CC(C)c1ccc(/C=C/C(=O)O)cc1 | 1.2
SMILES | Tg IFNy HTS
COCC(=O)N1CCC[C@@H]2CN(C(=O)c3ccco3)C[C@H]21 | 0.2
Cc1ccc(Nc2nc(N)nc(CN3CCc4ccccc4C3)n2)cc1 | -98.5*
CCOC(=O)Cc1ccc(NC(=O)N2CCC3(CC2)Nc2cc(OC)ccc2-n2cccc23)cc1 | 199.1
COc1ccc(-c2nc(Cn3c(=O)c4cccnc4n(-c4ccc(OC)cc4)c3=O)c(C)o2)cc1 | 2.1
Cc1ccc(C)c(-n2c(C)cn3c4c(=O)n(CCN5CCOCC5)c(=O)n(C)c4nc23)c1 | -76.5*
Cc1ccc(C)c(-c2coc(-c3ccc(NC(=O)COc4ccc(F)cc4)cc3)n2)c1 | -18.3
Cc1c(NCc2cccnc2)cccc1C(=O)NCc1cc(C(C)C)no1 | 0.5
CC(C)(C)c1cn(C2CCN(C(=O)c3ccc4nccnc4c3)CC2)nn1 | -3.3
COc1ccc(-c2nc(CSc3nc4c(c(=O)[nH]3)CN(Cc3ccccc3)CC4)c(C)o2)cc1 | -77.3*
COc1cc(COc2ccc3c(C)c(Cc4ccccc4)c(=O)oc3c2)cc(OC)c1OC | -12.8
Cc1cc(C(=O)N2CCCCC2)c2c(=O)n(Cc3nc(-c4ccccc4)oc3C)c(=O)n(C)c2n1 | 10.6
O=C(O/N=C1/C(=O)c2ccccc2-c2ccccc21)c1ccccc1 | -103.1*
COc1cccc(-c2ccc3c(c2)O[C@H](CN(C)Cc2cccnc2)[C@H](C)CN([C@@H](C)CO)S3(=O)=O)c1 | -38.9
CCCN(CCC)S(=O)(=O)c1ccc(NC(=O)c2ccc3c(c2)OCO3)cc1 | -64.8
COCCN(Cc1ccc2c(c1)CCCN2C)S(=O)(=O)c1ccc2[nH]c(=O)ccc2c1 | 7.8
Cc1oc(-c2cccc(Cl)c2)nc1Cn1nnc(C(=O)Nc2cccc(Cl)c2)c1C | -86.1*
CCc1nnc(NC(=O)c2csc3c2CCC(CC)C3)s1 (configuration not stated) | 7.1
COc1ccccc1C(C)N(C)C(=O)c1ncc[nH]1 (configuration not stated) | -0.2
O=C(CCN1C(=O)c2ccccc2C1=O)Nc1ccccc1C(=O)N1CCCCC1 | 0.7
Cc1nc2sc(C(=O)c3ccc(Br)cc3)c(N)c2c(C)c1C | -95.3*
CN1C(=O)c2cc(NC(=O)Nc3cccc(C#N)c3)ccc2OC[C@H]2O[C@@H](CC(=O)Nc3ccc4c(c3)CCC4)CC[C@@H]21 | -57.9
CSc1ccc(C2c3[nH]c4ccccc4c3CCN2C(=O)CCC2CCCC2)cc1 (configuration not stated) | -121.5*
N#CCN1C(=O)CC2(CCN(C(=O)c3ccno3)CC2)c2ccccc21 | -6.0
O=C(COc1ccccc1)N1CCc2c([nH]c3ccccc23)C1c1ccc(Cl)cc1 (configuration not stated) | -69.7
CC(c1cccc(-c2ccc(C(N)=O)cn2)c1)N(C)C (configuration not stated) | -45.8
CNC(=O)c1ccc(-c2cc3ccccc3nc2OC)o1 | -3.7
